# Data from paper PMC8384837, “Expanding the binding specificity for RNA recognition by a PUF domain”.
# Numbering of substitutions follows the chain as printed.
# What was measured:
# Assay in all cases: yeast three-hybrid, YBZ-1, SC-Leu-His + 0.5 mM 3-AT, 4 days
# Conditions in all cases: tags: N-Gal4 AD-HA kept; label: inside an RPR1-promoter hybrid RNA with tandem MS2 sites; ssRNA
# [1] = target: T1, PUM1 PUF domain R6-TFE (Homo sapiens, UniProt Q14671 828-1176, N1043T;Y1044F;Q1047E)
# T1 sequence: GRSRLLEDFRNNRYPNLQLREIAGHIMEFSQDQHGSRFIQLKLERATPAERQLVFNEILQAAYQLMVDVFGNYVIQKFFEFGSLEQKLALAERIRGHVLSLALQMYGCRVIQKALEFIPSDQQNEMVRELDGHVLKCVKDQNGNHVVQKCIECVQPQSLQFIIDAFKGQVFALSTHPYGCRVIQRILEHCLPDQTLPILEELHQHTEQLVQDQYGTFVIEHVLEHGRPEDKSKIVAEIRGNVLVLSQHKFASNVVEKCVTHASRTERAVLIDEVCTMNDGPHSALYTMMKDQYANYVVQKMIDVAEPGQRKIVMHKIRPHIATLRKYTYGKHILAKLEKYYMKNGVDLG
# How it was run: (§1)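 Pumilio-1 PUF domain libraries, randomized (NNK) at the three base-contacting residues of each repeat, were co-expressed with matching RNA elements from a centromeric plasmid in strain YBZ-1 (LexA–MS2 coat fusion, HIS3 reporter). Transformants were plated on SC-Leu (input) and SC-Leu-His + 0.5 mM 3-AT (selection) for four days, and repeat regions were PCR-amplified and Illumina-sequenced. The interaction score is the log2 change in variant frequency from input to selection, with pseudocount 1 where absent.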
# [2] = target: PUM1 PUF domain R3-RGG (Homo sapiens, UniProt Q14671 828-1176, C935R;R936G;Q939G)
# How it was run: as §1
# [3] = target: T2, PUM1 PUF domain R6-GLR (Homo sapiens, UniProt Q14671 828-1176, N1043G;Y1044L;Q1047R)
# T2 sequence: T1 sequence with T216G, F217L, E220R
# How it was run: as §1
# [4] = target: PUM1 PUF domain R1-KRR (Homo sapiens, UniProt Q14671 828-1176, S863K;Q867R)
# How it was run: as §1
# [5] = target: PUM1 PUF domain R7-EPA (Homo sapiens, UniProt Q14671 828-1176, S1079E;N1080P;E1083A)
# How it was run: as §1
# [6] = target: T3, PUM1 PUF domain R6-RFS (Homo sapiens, UniProt Q14671 828-1176, N1043R;Y1044F;Q1047S)
# T3 sequence: T1 sequence with T216R, E220S
# How it was run: as §1
# [7] = target: PUM1 PUF domain R8-VRR (Homo sapiens, UniProt Q14671 828-1176, N1122V;Y1123R;Q1126R)
# How it was run: as §1
# [8] = target: PUM1 PUF domain R5-DYF (Homo sapiens, UniProt Q14671 828-1176, C1007D;R1008Y;Q1011F)
# How it was run: as §1
# [9] = target: PUM1 PUF domain R5-SRR (Homo sapiens, UniProt Q14671 828-1176, C1007S;Q1011R)
# How it was run: as §1
sequence,measurement,setting,value
GGCUAGAACUAGUGGAUCCCCCGGCGCCCGGCGGCUCGAGCCCGGGUAAGUGGAAAUAGUCUGCAUGCCGCCGGGCGCCAUGCCUGCAGGUCGACUCUAGAAAACAUG,binding signal,[1],3.07 log2 enrichment (interaction score)
GGCUAGAACUAGUGGAUCCCCCGGCGCCCGGCGGCUCGAGCCCGGGUAAGUGUAAUUAGUCUGCAUGCCGCCGGGCGCCAUGCCUGCAGGUCGACUCUAGAAAACAUG,binding signal,[2],2.13 log2 enrichment (interaction score)
GGCUAGAACUAGUGGAUCCCCCGGCGCCCGGCGGCUCGAGCCCGGGUAAGUGCAAAUAGUCUGCAUGCCGCCGGGCGCCAUGCCUGCAGGUCGACUCUAGAAAACAUG,binding signal,[3],3.46 log2 enrichment (interaction score)
GGCUAGAACUAGUGGAUCCCCCGGCGCCCGGCGGCUCGAGCCCGGGUAAGUGUAAAUCGUCUGCAUGCCGCCGGGCGCCAUGCCUGCAGGUCGACUCUAGAAAACAUG,binding signal,[4],5.65 log2 enrichment (interaction score)
GGCUAGAACUAGUGGAUCCCCCGGCGCCCGGCGGCUCGAGCCCGGGUAAGUGUAAAUUGUCUGCAUGCCGCCGGGCGCCAUGCCUGCAGGUCGACUCUAGAAAACAUG,binding signal,[4],5.9 log2 enrichment (interaction score)
GGCUAGAACUAGUGGAUCCCCCGGCGCCCGGCGGCUCGAGCCCGGGUAAGUCUAAAUAGUCUGCAUGCCGCCGGGCGCCAUGCCUGCAGGUCGACUCUAGAAAACAUG,binding signal,[5],4.81 log2 enrichment (interaction score)
GGCUAGAACUAGUGGAUCCCCCGGCGCCCGGCGGCUCGAGCCCGGGUAAGUGUAAAUAGUCUGCAUGCCGCCGGGCGCCAUGCCUGCAGGUCGACUCUAGAAAACAUG,binding signal,[6],4.37 log2 enrichment (interaction score)
same,binding signal,[7],1.71 log2 enrichment (interaction score)
GGCUAGAACUAGUGGAUCCCCCGGCGCCCGGCGGCUCGAGCCCGGGUAAGCGUAAAUAGUCUGCAUGCCGCCGGGCGCCAUGCCUGCAGGUCGACUCUAGAAAACAUG,binding signal,[7],2.81 log2 enrichment (interaction score)
GGCUAGAACUAGUGGAUCCCCCGGCGCCCGGCGGCUCGAGCCCGGGUAAGUGUUAAUAGUCUGCAUGCCGCCGGGCGCCAUGCCUGCAGGUCGACUCUAGAAAACAUG,binding signal,[8],4.44 log2 enrichment (interaction score)
GGCUAGAACUAGUGGAUCCCCCGGCGCCCGGCGGCUCGAGCCCGGGUAAGUGUCAAUAGUCUGCAUGCCGCCGGGCGCCAUGCCUGCAGGUCGACUCUAGAAAACAUG,binding signal,[9],4.23 log2 enrichment (interaction score)
